Hits are enriched below; roughly 15% of the tested compounds scored in any of these assays.
TDP1 cell CPT – growth inhibition of DT40 Tdp1-/-;hTDP1 cells with camptothecin (screen for TDP1 inhibitors). AID 686979. chicken DT40 Tdp1-/-;hTDP1 cells + 20 nM CPT, ATP luminescence, 48 h. actives 12% (n = 420,000). Potency, µM (titrated, usually from 46.2 µM), for inactives: top-dose activity change, negative = growth inhibition, most hits filed as inhibitors; further: nearly all actives have a fitted effect of over 55% in size
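Cell growth measured by CellTiter-Glo luminescence after a minimum 48 h, 37 C compound exposure with 20 nM CPT in Tdp1-knockout DT40 cells stably expressing hTDP1, seeded 400/well; qHTS titration format.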
ALOX12 inh – inhibitors of human 12S-lipoxygenase ALOX12; AID 1671190; actives 1.1% (n = 580,000); Potency, µM (top dose mostly 108 µM), inactives show at the top dose activity change, negative = inhibition, actives largely listed as inhibitors; purified 12hLO, xylenol orange hydroperoxide absorbance
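Purified human 12hLO (150 nM final) in 25 mM Hepes, 0.01% Triton X-100, pH 7.0 was preincubated 15 min at room temperature with compound. Then 40 uM arachidonic acid was added, 30 min. Hydroperoxide was read by Fe-XO absorbance ratio 573/405 nm.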
ELG1 DNA repair – blocks ELG1-dependent DNA repair in HEK293T cells; Potency, µM (series often up to 46.1 µM), for inactives: at the top dose activity change, negative = inhibition, usual class: inhibitors; HEK293T ELG1-luciferase reporter, luminescence, 16 h; DNA damage induced by 5-fluorouridine; actives 2.3% (n = 330,000); AID 504467; further: nearly all actives have a fitted effect of over 55% in size
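5-Fluorouridine DNA damage + compound/DMSO, 2,000 cells/well, 16 h, 37 °C/5% CO2. ONE-Glo, 30 min RT, luminescence. Readout = decrease in reporter signal.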
DT40 TDP1 no CPT – qHTS for Inhibitors of human tyrosyl-DNA phosphodiesterase 1 (TDP1): qHTS in cells in absence of CPT; actives 15% (n = 420,000); AID 686978, 2013; DT40 Tdp1-/- hTDP1 cells, no CPT, ATP luminescence, 48 h; Potency, µM (doses to about 46.2 µM), for the others: top-dose activity change, negative = growth inhibition, hits mostly inhibitors; further: nearly all actives have a fitted effect of over 55% in size
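Readout: luminescence from CellTiter-Glo after 30 min in the dark at RT. Cells: DT40 Tdp1-/- with stable hTDP1, 400/well. Exposure: compounds alone, ≥48 hr, 37 °C.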
RORgamma inh – blocks mouse ROR gamma transcriptional activity; Potency, µM (highest dose often 53.6 µM), for inactives: at the highest dose activity change, negative = inhibition, actives largely listed as inhibitors; actives 5.4% (n = 310,000); P51450; Drosophila S2 Gal4-RORgamma UAS-luciferase reporter, 20 h; further: nearly all actives have a fitted effect of over 60% in size
Target sequence (P51450 whole entry, looked up, the tested form may be a part): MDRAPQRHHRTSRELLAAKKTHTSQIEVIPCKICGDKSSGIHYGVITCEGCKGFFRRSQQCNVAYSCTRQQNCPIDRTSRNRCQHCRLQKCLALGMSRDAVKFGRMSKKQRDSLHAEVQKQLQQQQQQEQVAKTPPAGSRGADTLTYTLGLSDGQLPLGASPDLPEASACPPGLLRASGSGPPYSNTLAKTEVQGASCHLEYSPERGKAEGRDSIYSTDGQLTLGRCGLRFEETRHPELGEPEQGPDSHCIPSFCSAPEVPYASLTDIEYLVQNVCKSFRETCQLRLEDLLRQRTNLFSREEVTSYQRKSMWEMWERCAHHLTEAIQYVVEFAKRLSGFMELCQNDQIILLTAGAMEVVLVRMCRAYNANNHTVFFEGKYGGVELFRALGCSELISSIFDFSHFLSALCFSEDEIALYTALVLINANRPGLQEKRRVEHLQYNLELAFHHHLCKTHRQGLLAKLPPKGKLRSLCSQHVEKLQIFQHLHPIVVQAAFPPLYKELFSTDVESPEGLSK
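In this cell-based reporter format, copper sulfate (700 uM final) drives Gal4–ROR gamma fusion expression from a metallothionein promoter in Drosophila Schneider cells; compounds preincubated 1 hr, reporter read after 20 hr at ambient temperature.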
VP16 counter – Gal4-VP16 reporter inhibition counter-screen. Drosophila S2 Gal4-VP16 UAS-luciferase, luminescence, 20 h. Potency, µM (doses to about 53.6 µM), for inactives: at the highest dose activity, negative = inhibition, usual class: inhibitors. actives 3.5% (n = 310,000);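 further: Gal4-VP16 expression switched on by copper sulfate through the metallothionein promoter; nearly all actives have a fitted effect of over 50% in size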
* hit, by the source's call; [ ] = another dose, or the depositor's remark. The call rests on the fitted dose curve; in most records, active means well fitted curve in the direction sought with a large enough effect; inconclusive means small, poorly fitted or top-dose-only effect, or another doubt; inactive means no such curve, though single readings can be large; an effect the other way counts as inactive or inconclusive. On the % scale 0 is the no-effect control and ±100 the full control effect; potency means the concentration at half of the fitted maximal effect.

For COc1ccc(-c2coc3c(C(=O)NC4CCCCC4)cccc23)c(C)c1 the results were TDP1 cell CPT inconclusive, ALOX12 inh -12.2% and DT40 TDP1 no CPT inconclusive.
For COc1ccc(CCNc2nc(SCc3ccccc3F)nc3ccccc23)cc1OC the results were TDP1 cell CPT 3.66µM*, ALOX12 inh 0.0% and DT40 TDP1 no CPT 3.66µM*.
`Cc1ccc(C(=O)Nc2cccc(C(=O)OCc3cc(=O)n4c5c(sc4n3)CCCC5)c2)cc1` gave TDP1 cell CPT inconclusive, ALOX12 inh -15.4% and DT40 TDP1 no CPT 18.4µM*.
NCCC1CCN(C(=O)Nc2ccccc2F)CC1 was read as ALOX12 inh -14.0%.
For CCCNC(=O)NC(=O)CSc1cc(C)c2cccc(C)c2n1 the results were ALOX12 inh -14.4%.
COc1ccc(OC)c(CCNC(=O)c2ccc(Cl)c(N3C(=O)CCS3(=O)=O)c2)c1 was read as ALOX12 inh -4.8%.
O=S1(=O)c2c(F)cccc2O[C@@H](COCc2ccccc2)CN1CCc1ccc(F)cc1 was read as TDP1 cell CPT inconclusive, ALOX12 inh 0.6% and DT40 TDP1 no CPT inconclusive.
COc1cc2c(cc1OC)CN(C(=O)/C=C/c1cc(OC)c(OC)c(OC)c1)CC2 was read as TDP1 cell CPT inconclusive, ALOX12 inh inconclusive, ELG1 DNA repair inconclusive, DT40 TDP1 no CPT 9.2µM*, RORgamma inh -12.8% and VP16 counter 3.1%.
For CCOC(=O)C1=C(C)NC2=C(C(=O)CC(C)(C)C2)C1c1cccc(C)n1 (configuration not stated) the results were TDP1 cell CPT -8.4%, ALOX12 inh 0.0%, ELG1 DNA repair 0.0%, DT40 TDP1 no CPT -2.8%, RORgamma inh -3.7% and VP16 counter -20.6%.
For C=CCN1C(=O)NC(c2ccccc2)(C(F)(F)F)S/C1=C(\C#N)c1nnc(N2CCOCC2)n1-c1ccccc1 (configuration not stated) the results were TDP1 cell CPT inconclusive, ALOX12 inh -2.7%, ELG1 DNA repair -14.4%, DT40 TDP1 no CPT inconclusive, RORgamma inh 5.62µM* and VP16 counter 12.6µM*.
`COc1ccc2[nH]c(C(=O)NCC(=O)Nc3ccc4c(c3)OCCO4)cc2c1OC` gave ALOX12 inh 4.3%.
`O=C(COc1ccc2c(=O)c(Oc3ccc(-c4ccccc4)cc3)coc2c1)NCc1ccccc1` gave ALOX12 inh -16.0%.
`COC(=O)c1ccc(COC(=O)CSc2cnc3ccccc3n2)cc1` gave ALOX12 inh 40.0%.
For COc1cccc(/C=N/N=C(\N)c2nonc2N)c1O the results were TDP1 cell CPT 0.0065µM*, ALOX12 inh 1.2%, ELG1 DNA repair inconclusive, DT40 TDP1 no CPT 0.92µM*, RORgamma inh 0.1µM* and VP16 counter 0.631µM*.
For Cc1ccc(-n2c(C)cc(C(=O)COC(=O)c3c(C)noc3C)c2C)cc1 the results were TDP1 cell CPT 9.2µM*, ALOX12 inh -15.6%, ELG1 DNA repair inconclusive, DT40 TDP1 no CPT 9.2µM*, RORgamma inh inconclusive and VP16 counter inconclusive.
CN(C)C(=O)COc1ccccc1-c1nc(-c2ccccc2)no1 was read as ALOX12 inh 35.9%.
`CC(C)Cc1nn2c(=O)cc(COC(=O)c3cccc(NC(=O)c4cccs4)c3)nc2s1` gave TDP1 cell CPT inconclusive, ALOX12 inh -3.9% and DT40 TDP1 no CPT 8.2µM*.
`CCc1ccc(CN2CCCC(CNC(=O)c3cc(OC)cc(OC)c3)C2)cc1` (configuration not stated) gave TDP1 cell CPT inconclusive, ALOX12 inh 5.8%, ELG1 DNA repair -13.6%, DT40 TDP1 no CPT inconclusive, RORgamma inh -23.1% and VP16 counter 7.8%.
O=C(NNS(=O)(=O)c1ccc([N+](=O)[O-])cc1)c1cnn(-c2ccccc2)c1-n1cccc1 was read as TDP1 cell CPT 0.461µM*, ALOX12 inh inconclusive, ELG1 DNA repair -0.3%, DT40 TDP1 no CPT 0.461µM*, RORgamma inh 26.4% and VP16 counter 12.7%.
CCOc1ccc(NC(=O)CSc2nc3ccsc3c(=O)n2CC)cc1 was read as TDP1 cell CPT -22.3%, ALOX12 inh 0.0% and DT40 TDP1 no CPT -19.8%.
O=C(COc1cccc(NC(=O)c2ccccc2)c1)c1ccccc1 was read as TDP1 cell CPT 16.4µM*, ALOX12 inh 2.3%, ELG1 DNA repair 3.9%, DT40 TDP1 no CPT inconclusive, RORgamma inh 2.1% and VP16 counter -0.9%.
For Cc1cc(C)cc(Nc2cc(C(=O)NCCCN(C)C3CCCCC3)c3ccccc3n2)c1 the results were TDP1 cell CPT 4.61µM*, ALOX12 inh inconclusive and DT40 TDP1 no CPT 3.26µM*.
`COc1ccc(N2C(=O)CSC2c2ccc3c(c2)OCO3)cc1` (configuration not stated) gave TDP1 cell CPT 1.8%, ALOX12 inh 0.0%, ELG1 DNA repair 0.6%, DT40 TDP1 no CPT -8.1%, RORgamma inh -17.1% and VP16 counter 4.3%.
`CCOC(=O)CC(NS(=O)(=O)c1ccc2[nH]c3c(c2c1)CCCC3)c1ccccc1Cl` (configuration not stated) gave TDP1 cell CPT 18.4µM*, ALOX12 inh 4.7% and DT40 TDP1 no CPT inconclusive.
For CCOc1ccc2nc(NC(=O)c3cc(=O)c4ccc(C)cc4o3)sc2c1 the results were TDP1 cell CPT -7.9%, ALOX12 inh -23.0% and DT40 TDP1 no CPT -14.0%.
Screening Cc1cccc(N2CCN(C(=O)CCC(=O)NNc3nc4ccccc4c4nc(C)nn34)CC2C)c1 (configuration not stated) returned TDP1 cell CPT 18.4µM*, ALOX12 inh -9.9% and DT40 TDP1 no CPT 23.1µM*.
Screening CN(/N=C\c1ccc(O)c(O)c1)c1nc(-c2ccccc2)cc(-c2ccccc2)n1 returned TDP1 cell CPT 0.82µM*, ALOX12 inh inconclusive, ELG1 DNA repair 13µM*, DT40 TDP1 no CPT 1.46µM*, RORgamma inh 2.51µM* and VP16 counter 3.16µM*.
Screening Oc1c(CNc2ccccc2)cc(COCc2ccccc2)c2cccnc12 returned ALOX12 inh -55.2% and ELG1 DNA repair inconclusive.
Screening CCCCCCn1c(=O)[nH]c2c(c1=O)CCC2 returned TDP1 cell CPT 11.4%, ALOX12 inh -1.5%, ELG1 DNA repair 0.0%, DT40 TDP1 no CPT 1.5%, RORgamma inh 17.3% and VP16 counter -5.9%.
For O=C(Cc1csc2ccccc12)NC1CCCCCC1 the results were ALOX12 inh -32.9%.
For Cc1ccc(NC(=O)Cn2c(-c3ccc(F)cc3)cnc2SCC(=O)Nc2c(C)cccc2C)cc1 the results were TDP1 cell CPT 10.3µM*, ALOX12 inh -11.4%, ELG1 DNA repair inconclusive, DT40 TDP1 no CPT 11.6µM*, RORgamma inh -26.6% and VP16 counter inconclusive.
